Experimental findings from PubChem BioAssay (NCI) are described below.

The structures appear in SMILES notation. Compounds without any hit were thinned out: in the full panel of roughly 83,000, 20% have a hit.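 Results are percent growth after 48 hours of single-concentration exposure. 100 means growth as in untreated cells, lower positive values show inhibition; negative values down to -100 show cell death.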 Values without a mark were called inactive. The source made the active and inactive calls. The calls were made as follows: active = growth percent below 10; inactive = the rest.

Test in all cases: NCI-60 one-dose screen, 48 h (100 = growth as untreated, 0 = no growth, -100 = all killed)
One assay deals with SK-MEL-2 melanoma. The conditions noted are these: 10 µM.
The test system of a further assay is EKVX NSCLC. The settings on record: 10 µM.
A further assay concerns SN12C renal. The settings on record: 10 µM.
A further assay has as its system TK-10 renal. The settings on record: 10 µM unless noted.
The next assay concerns CAKI-1 renal. The conditions noted are these: 10 µM.
The next assay deals with A498 renal. The conditions noted are these: 10 µM.
The next assay deals with CCRF-CEM leukemia. The settings on record: 10 µM.
The next assay concerns MOLT-4 leukemia. The settings on record: 10 µM.
Another assay has as its system OVCAR-8 ovarian. The conditions noted are these: 10 µM.
Another assay has as its system OVCAR-5 ovarian. The settings on record: 10 µM.
For a further assay, the system named is OVCAR-4 ovarian. The conditions noted are these: 10 µM.
In a further assay the test system is SK-OV-3 ovarian. The conditions noted are these: 10 µM.
The next assay deals with IGROV1 ovarian. The conditions noted are these: 10 µM.
Another assay relates to OVCAR-3 ovarian. The settings on record: 10 µM.
The test system of the next assay is HS 578T breast. The settings on record: 10 µM.
In the next assay the test system is NCI/ADR-RES ovarian. The settings on record: 10 µM.
The test system of another assay is UO-31 renal. The settings on record: 10 µM.
For another assay, the system named is ACHN renal. The settings on record: 10 µM.
The test system of the next assay is SR leukemia. The conditions noted are these: 10 µM.
A further assay concerns RPMI-8226 leukemia. The settings on record: 10 µM.

As for `COc1ccc(C2(O)CCCCC2)cc1`, the growth was 107% with SK-MEL-2 melanoma; 105% with EKVX NSCLC; 101% in the assay with SN12C renal; 113% in the assay with TK-10 renal; 100% in the assay on CAKI-1 renal; 86.9% in the assay on A498 renal. For the same compound, the growth was 96.1% in the assay with CCRF-CEM leukemia; 97.5% in the assay with MOLT-4 leukemia; 107% in the assay with OVCAR-8 ovarian; 111% in the assay on OVCAR-5 ovarian; 112% with OVCAR-4 ovarian; 107% with SK-OV-3 ovarian. Also, the growth in the assay with IGROV1 ovarian was 111%; in the assay on OVCAR-3 ovarian it was 116%; with HS 578T breast, 93.5%; with NCI/ADR-RES ovarian, 104%.

As for `COc1ccc(-c2cc3c(nn2)-c2ccccc2C3=O)cc1`, the growth with SK-MEL-2 melanoma was 65.5%; with SN12C renal it was 72.7%; in the assay on UO-31 renal it was 89.7%; in the assay with TK-10 renal it was 32.1%; in the assay with ACHN renal, 73.5%; with CAKI-1 renal, 28.9%. Also, the growth with A498 renal is 102%; with CCRF-CEM leukemia, 28.6%; in the assay on SR leukemia, -21.8% (active); in the assay on RPMI-8226 leukemia it was 27.2%; in the assay on OVCAR-8 ovarian, -9.96% (active); in the assay on OVCAR-5 ovarian, 83.7%. Also, the growth in the assay with OVCAR-4 ovarian was -26.1% (active); in the assay with SK-OV-3 ovarian, 102%; in the assay on IGROV1 ovarian, 61.6%; in the assay with OVCAR-3 ovarian it was -49.3% (active); in the assay with HS 578T breast it was 103%; in the assay on NCI/ADR-RES ovarian, 60.9%.

Turning to `CC(=O)C1CCCCC1`, the growth in the assay with SK-MEL-2 melanoma was 106%; with SN12C renal, 97.5%; in the assay on UO-31 renal, 92.8%; in the assay on TK-10 renal, 99.5%; with ACHN renal, 97.3%; with CAKI-1 renal, 90.8%. The growth is 99.1% in the assay on A498 renal; 96.4% in the assay with RPMI-8226 leukemia; 95% with OVCAR-8 ovarian; 107% in the assay on OVCAR-5 ovarian; 103% in the assay with SK-OV-3 ovarian; 106% with IGROV1 ovarian. Moreover, the growth is 110% in the assay with OVCAR-3 ovarian, 104% in the assay on HS 578T breast and 107% in the assay with NCI/ADR-RES ovarian.

In the case of `O=C(O)/C=C/c1ccc2c(c1)CCC2`, the growth with SK-MEL-2 melanoma is 110%; in the assay with SN12C renal, 95.4%; with UO-31 renal, 99.7%; in the assay with TK-10 renal, 107%; in the assay with CAKI-1 renal, 94.5%; with A498 renal, 111%. The growth with CCRF-CEM leukemia was 83.5%; with MOLT-4 leukemia, 97.1%; in the assay with SR leukemia, 80.2%; in the assay with RPMI-8226 leukemia it was 99.2%; in the assay on OVCAR-8 ovarian, 99.8%; in the assay on OVCAR-5 ovarian, 97.8%. In addition, the growth in the assay on OVCAR-4 ovarian was 104%; in the assay on SK-OV-3 ovarian it was 99.6%; in the assay on IGROV1 ovarian, 118%; with OVCAR-3 ovarian, 117%; in the assay with NCI/ADR-RES ovarian, 109%.

`O=C1OC(=O)C2C1C1(Cl)C(Cl)=C(Cl)C2(Cl)C2C(=O)OC(=O)C21` (stereo not drawn): the growth in the assay on SK-MEL-2 melanoma was 88.7%; in the assay on SN12C renal, 105%; in the assay on UO-31 renal, 84.4%; with TK-10 renal, 93%; with ACHN renal, 105%; in the assay with CAKI-1 renal it was 106%. Besides, the growth in the assay with A498 renal was 107%; in the assay on MOLT-4 leukemia it was 105%; with RPMI-8226 leukemia, 96.4%; with OVCAR-8 ovarian, 100%; in the assay on OVCAR-5 ovarian it was 106%; with OVCAR-4 ovarian, 101%. Further, the growth in the assay on SK-OV-3 ovarian is 102%; in the assay with IGROV1 ovarian, 109%; in the assay with OVCAR-3 ovarian it was 112%; with HS 578T breast, 113%; in the assay on NCI/ADR-RES ovarian, 108%.

Consider `CCO/C=C1\SC(=S)N(c2cccc(C)c2)C1=O`, for which the growth was 110% with SK-MEL-2 melanoma; 106% with SN12C renal; 79.3% in the assay on UO-31 renal; 98.9% in the assay on TK-10 renal; 106% in the assay on ACHN renal; 101% in the assay on CAKI-1 renal. In addition, the growth in the assay on A498 renal was 113%; in the assay on MOLT-4 leukemia, 95.7%; in the assay on SR leukemia, 87.9%; in the assay with RPMI-8226 leukemia it was 92.4%; in the assay on OVCAR-8 ovarian, 101%; in the assay on OVCAR-5 ovarian, 106%. Besides, the growth is 100% with OVCAR-4 ovarian; 88.7% in the assay on SK-OV-3 ovarian; 107% in the assay with IGROV1 ovarian; 104% in the assay with OVCAR-3 ovarian; 103% with HS 578T breast; 109% in the assay with NCI/ADR-RES ovarian.

For the compound `CCCCCCCCCCC1CO1` (stereo not drawn), the growth in the assay on SK-MEL-2 melanoma is 118%; in the assay on SN12C renal, 102%; in the assay on UO-31 renal, 82.2%; with TK-10 renal it was 112%; with ACHN renal it was 109%; in the assay on CAKI-1 renal, 104%. The growth with A498 renal is 108%; in the assay with CCRF-CEM leukemia, 97.2%; in the assay with MOLT-4 leukemia it was 105%; with SR leukemia, 98.5%; in the assay on OVCAR-8 ovarian, 109%; in the assay with OVCAR-5 ovarian, 111%. The growth with SK-OV-3 ovarian is 101%; in the assay with IGROV1 ovarian, 111%; with OVCAR-3 ovarian, 111%; with HS 578T breast, 118%; with NCI/ADR-RES ovarian it was 110%.
